# Laboratory results as given in PubChem BioAssay (NCI).
# This is part of a sample that, as a whole, favours compounds with a hit. Of some 83,000 tested, about 20% had one in any assay.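 Each cell line was grown in a 96-well plate and treated with one concentration of compound for 48 hours. Values below 10 were considered active.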 Unmarked numbers belong to inactive results. Calls of active or inactive are those of the source.
# Test system: UACC-62 melanoma
# Experiment: NCI-60 one-dose screen, 48 h (100 = growth as untreated, 0 = no growth, -100 = all killed)
# Settings: 10 µM unless noted
row,SMILES,growth
1,CCN(CC)CCOc1ccccc1-n1c(C)ccc1-c1ccccc1,106%
2,Cn1cc(-c2csc(-c3c[nH]c4ncccc34)n2)c2cc(Br)cnc21,32.5%
3,COc1ccc(/C=C2\NC(=S)NC2=O)cc1,95.3%
4,Nc1ccccc1-c1ccc([N+](=O)[O-])cc1,24.9%
5,Cc1cc(NC(=O)c2ccc(N)cc2)ccc1N=Nc1ccc2c(O)c(N=Nc3ccc(Cl)c(S(=O)(=O)O)c3)c(S(=O)(=O)O)cc2c1,88.5%
6,CC[N+](CC)(CCOCCOCC[N+](CC)(CC)Cc1ccc([N+](=O)[O-])cc1)Cc1ccc([N+](=O)[O-])cc1,88.4%
7,CCC(c1ccccc1)c1noc(CCN(CC)CC)n1 (centres undefined),98.9%
8,CC(=O)Nc1ccc2c(c1)Cc1c(F)c(F)c(F)c(F)c1-2,77.4%
9,OC(Cc1cccnc1)c1ccccc1 (centres undefined),97.4%
10,C/C(=N/N=C(N)N)c1ccc(N)cc1,105%
11,O=C(O)c1ccccc1C(=O)OC1CCCC2CCCC21 (centres undefined),97%
12,CN1CCCC1c1cccnc1 (centres undefined),94.1%
13,COc1c(O)cc2oc3cc(O)c(CC=C(C)C)c(O)c3c(=O)c2c1C/C=C(\C)CCC=C(C)C,98.9%
14,Nc1nc(SCc2ccccc2Cl)c(-c2ccccc2)c(SCc2ccccc2Cl)n1,99.6%
15,CO[C@H]1/C=C/O[C@@]2(C)Oc3c(C)c(O)c4c(O)c(c(/C=N/N5C(C)CN(Cc6ccccc6)CC5C)c(O)c4c3C2=O)NC(=O)/C(C)=C\C=C\[C@H](C)[C@H](O)[C@@H](C)[C@@H](O)[C@@H](C)[C@H](OC(C)=O)[C@@H]1C (some centres undefined),72.8%
16,CCOC(=O)C(C(C)=O)c1nc2sc3cc(Cl)ccc3n2c(=N)c1C#N (centres undefined),67.8%
17,COc1ccc(-c2nn(-c3cccc(Cl)c3)cc2C2CC(c3ccccc3)=NN2C(C)=O)cc1 (centres undefined),83.5%
18,CCS(=O)(=O)OCCCl,101%
19,O=C1Nc2ccc(F)cc2/C1=C/c1nc(-c2ccc(F)cc2)n2ccccc12,97%

row,SMILES,growth
1,Cc1c(C(N)=O)sc2ncn(Cc3ccccc3)c(=O)c12,102%
2,Nc1nc2ncc(CCNc3ccc(C(=O)NC(CCC(=O)O)C(=O)O)cc3)nc2c(=O)[nH]1 (centres undefined),99.6%
3,COc1cccc2c1C(=O)c1c(O)c3c(c(O)c1C2=O)C[C@@](O)(/C(C)=N/NC(=O)c1cccc([N+](=O)[O-])c1)C[C@@H]3OC1CC(N)C(O)C(C)O1 (some centres undefined),-93.9% (active)
4,NC(=O)NN=C(C1CC1)C1CC1,110%
5,C[n+]1ccc(Nc2ccc(NC(=O)c3ccc(Nc4cc[n+](C)c5ccc(N)cc45)cc3)cc2)cc1,89.2%
6,COc1cc(OC)c2cc(C(=O)O)c(=O)oc2c1,95.5%
7,CCOc1ccccc1C(=O)OCC(=O)Nc1cccc(S(=O)(=O)N(C)C)c1,94.5%
8,S=C(Nc1ccc(C2=NCCN2)cc1)Nc1ccc(C2=NCCN2)cc1,107%
9,S=c1[nH]nc2sc3ccccc3n12,97.4%
10,Cn1c(N)c(N=O)c(=O)[nH]c1=O,103%
11,Cc1ccc(C(=O)Nc2ccc(Cl)cc2C(=O)NCc2ccccc2)cc1,70.7%
12,O=[N+]([O-])c1ccc2c(c1)S(=O)c1cc([N+](=O)[O-])ccc1N2,93.5%
13,Nc1ccc2c3c(cccc13)-c1ccccc1-2,84.7%
14,CC(c1cc(Cl)ccc1O)c1cc(Cl)ccc1O,44.8%
15,Nc1ccc2c(c1)/C(=N/O)c1cc([N+](=O)[O-])ccc1-2,73.1%
16,Nc1cc(Cl)c(S(N)(=O)=O)cc1S(N)(=O)=O,101%
17,O=C(CSc1nc2c(n1Nc1ccccc1)-c1ccccc1SC2)Nc1nc(-c2ccc(Cl)cc2)cs1,83.3%
18,Cc1cc(O)c2c(c1)C[C@H]1[C@@H]3CC[C@H]4CC(=O)CC[C@]4(C)[C@H]3CC(=O)[C@]21C,57.4%

# Test system: LOX IMVI melanoma
# Experiment: as above
# Settings: 10 µM unless noted
row,SMILES,growth
1,CCN(CC)CCOc1ccccc1-n1c(C)ccc1-c1ccccc1,88.5%
2,Cn1cc(-c2csc(-c3c[nH]c4ncccc34)n2)c2cc(Br)cnc21,20.5%
3,COc1ccc(/C=C2\NC(=S)NC2=O)cc1,112%
4,Nc1ccccc1-c1ccc([N+](=O)[O-])cc1,54.7%
5,Cc1cc(NC(=O)c2ccc(N)cc2)ccc1N=Nc1ccc2c(O)c(N=Nc3ccc(Cl)c(S(=O)(=O)O)c3)c(S(=O)(=O)O)cc2c1,72.7%
6,CC[N+](CC)(CCOCCOCC[N+](CC)(CC)Cc1ccc([N+](=O)[O-])cc1)Cc1ccc([N+](=O)[O-])cc1,104%
7,CCC(c1ccccc1)c1noc(CCN(CC)CC)n1 (centres undefined),100%
8,CC(=O)Nc1ccc2c(c1)Cc1c(F)c(F)c(F)c(F)c1-2,80.3%
9,OC(Cc1cccnc1)c1ccccc1 (centres undefined),101%
10,C/C(=N/N=C(N)N)c1ccc(N)cc1,96.6%
11,O=C(O)c1ccccc1C(=O)OC1CCCC2CCCC21 (centres undefined),95.1%
12,CN1CCCC1c1cccnc1 (centres undefined),100%
13,COc1c(O)cc2oc3cc(O)c(CC=C(C)C)c(O)c3c(=O)c2c1C/C=C(\C)CCC=C(C)C,-85.8% (active)
14,Nc1nc(SCc2ccccc2Cl)c(-c2ccccc2)c(SCc2ccccc2Cl)n1,84.7%
15,CO[C@H]1/C=C/O[C@@]2(C)Oc3c(C)c(O)c4c(O)c(c(/C=N/N5C(C)CN(Cc6ccccc6)CC5C)c(O)c4c3C2=O)NC(=O)/C(C)=C\C=C\[C@H](C)[C@H](O)[C@@H](C)[C@@H](O)[C@@H](C)[C@H](OC(C)=O)[C@@H]1C (some centres undefined),76%
16,CCOC(=O)C(C(C)=O)c1nc2sc3cc(Cl)ccc3n2c(=N)c1C#N (centres undefined),97.2%
17,COc1ccc(-c2nn(-c3cccc(Cl)c3)cc2C2CC(c3ccccc3)=NN2C(C)=O)cc1 (centres undefined),76.7%
18,CCS(=O)(=O)OCCCl,98.5%
19,O=C1Nc2ccc(F)cc2/C1=C/c1nc(-c2ccc(F)cc2)n2ccccc12,92.9%

row,SMILES,growth
1,Cc1c(C(N)=O)sc2ncn(Cc3ccccc3)c(=O)c12,89.6%
2,Nc1nc2ncc(CCNc3ccc(C(=O)NC(CCC(=O)O)C(=O)O)cc3)nc2c(=O)[nH]1 (centres undefined),98.3%
3,COc1cccc2c1C(=O)c1c(O)c3c(c(O)c1C2=O)C[C@@](O)(/C(C)=N/NC(=O)c1cccc([N+](=O)[O-])c1)C[C@@H]3OC1CC(N)C(O)C(C)O1 (some centres undefined),-33.3% (active)
4,NC(=O)NN=C(C1CC1)C1CC1,95.9%
5,C[n+]1ccc(Nc2ccc(NC(=O)c3ccc(Nc4cc[n+](C)c5ccc(N)cc45)cc3)cc2)cc1,103%
6,COc1cc(OC)c2cc(C(=O)O)c(=O)oc2c1,67%
7,CCOc1ccccc1C(=O)OCC(=O)Nc1cccc(S(=O)(=O)N(C)C)c1,101%
8,S=C(Nc1ccc(C2=NCCN2)cc1)Nc1ccc(C2=NCCN2)cc1,96.7%
9,S=c1[nH]nc2sc3ccccc3n12,99.2%
10,Cn1c(N)c(N=O)c(=O)[nH]c1=O,102%
11,Cc1ccc(C(=O)Nc2ccc(Cl)cc2C(=O)NCc2ccccc2)cc1,79.2%
12,O=[N+]([O-])c1ccc2c(c1)S(=O)c1cc([N+](=O)[O-])ccc1N2,102%
13,Nc1ccc2c3c(cccc13)-c1ccccc1-2,91.7%
14,CC(c1cc(Cl)ccc1O)c1cc(Cl)ccc1O,30.1%
15,Nc1ccc2c(c1)/C(=N/O)c1cc([N+](=O)[O-])ccc1-2,64.6%
16,Nc1cc(Cl)c(S(N)(=O)=O)cc1S(N)(=O)=O,101%
17,O=C(CSc1nc2c(n1Nc1ccccc1)-c1ccccc1SC2)Nc1nc(-c2ccc(Cl)cc2)cs1,30.4%
18,Cc1cc(O)c2c(c1)C[C@H]1[C@@H]3CC[C@H]4CC(=O)CC[C@]4(C)[C@H]3CC(=O)[C@]21C,85.1%
